# Screening data as filed in PubChem BioAssay.
# A549 viability: A549 cytotoxicity, counter-screen for Nrf2 inhibitors | Potency, µM (top dose mostly 46 µM), for inactives: top-dose activity change, negative = cytotoxicity, most hits filed as inhibitors | A549 ARE-Fluc cells, CellTiter-Fluor viability, 18-24 h | AID 504648 | actives 0.16% (n = 390,000); also: % is scaled to controls: 0 for no effect and ±100 for the full control effect
#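 A549 ARE_Fluc cells in 5% FBS OPTI-MEM were exposed to compounds in concentration-response for 18-24 h at 37 deg C. Viability was read by CellTiter-Fluor fluorescence (Ex 405/Em 525) after 30 min, before the luciferase read.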
# TGFb SMAD3 inh: blocks TGF-b signaling. HepG2 CAGA-GFP TGF-b/SMAD3 reporter, GFP fluorescence, 18 h; TGF-beta stimulated, 500 pg/mL final. Potency, µM (titrated, usually from 46.1 µM), inactives show top-dose activity, negative = inhibition, most hits filed as inhibitors. actives 1.2% (n = 410,000). AID 588855; also: % is scaled to controls: 0 for no effect and ±100 for the full control effect; nearly all actives have a fitted effect of over 65% in size
#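 First, reporter cells (HEPG2 CAGA-GFP) rested 2 h at 37 degrees C. Next, compounds were pinned in and TGF-beta added to 500 pg/mL final. After 18 h, GFP was imaged per cell and summed per well.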
# HepG2 tox: counter-screen for TGF-b inhibitors: cytotoxicity in HepG2 cells; AID 588856; Potency, µM (doses to about 46.1 µM), inactives show at the top dose activity change, negative = cytotoxicity, usual class: cytotoxic; HepG2 CAGA-GFP viability, ATP luminescence, 18 h; actives 0.76% (n = 410,000)
#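 HepG2 CAGA-GFP cells (1000/well, DMEM with 1% FBS) received compound, then TGF-beta at 500 pg/mL final, and were incubated 18 hours at 37 degrees C. Viability was read by CellTiter-Glo luminescence. Media-only wells were set as complete cell-killing and DMSO as no toxicity.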
# ATXN2 expr inh: reduces ATXN2 reporter expression in HEK-293 cells | HEK-293 ATXN2-luciferase reporter, luminescence, 24 h | AID 1745845 | actives 0.72% (n = 360,000) | Potency, µM (titrated, usually from 57 µM), for inactives: at the top dose activity change, negative = inhibition, actives largely listed as inhibitors; also: % is scaled to controls: 0 for no effect and ±100 for the full control effect; nearly all actives have a fitted effect of over 55% in size
#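 qHTS (up to 57 uM final) was run with 24 h compound exposure of reporter cells at 37 °C. Each well was multiplexed: SteadyGlo luminescence measured ATXN2-luciferase expression after a fluorogenic Gly-Phe-AFC viability readout (25 uM final).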
# S2 tox: reduces viability in counter-screen for ATXN expression inhibitors; S2 cells (HEK-293 line with an ATXN2-luciferase reporter) viability, CellTiter-Fluor protease fluorescence, 24 h; Potency, µM (top dose mostly 56.7 µM), usual class: cytotoxic; actives 0.49% (n = 400,000); AID 651635; also: nearly all actives have a fitted effect of over 40% in size
# Nrf2 inh: blocks Nrf2 signaling; AID 504444; actives 2.1% (n = 360,000); Potency, µM (top dose mostly 46 µM), for the others: at the highest dose activity change, negative = inhibition, hits mostly inhibitors; A549 ARE-Fluc reporter, luciferase luminescence, 18-24 h; also: % is scaled to controls: 0 for no effect and ±100 for the full control effect; nearly all actives have a fitted effect of over 60% in size
#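 Quantitative HTS in A549 cells stably bearing an antioxidant response element-firefly luciferase construct. Inhibition of Nrf2-driven transcription was scored by luminescence after 18-24 h of compound exposure at 37 °C.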
# An asterisk follows results filed as active; i = inactive; ? = inconclusive; . = no result given; ! = repeats disagree. Compounds with a hit are over-represented: about 3.8% of the library has one in this group of screens. Calls follow the shape of the dose curve; as a rule, active = well fitted curve in the direction sought with a large enough effect; inconclusive = small, poorly fitted or top-dose-only effect, or another doubt; inactive = no such curve, though single readings can be large; an effect the other way counts as inactive or inconclusive. Potency is read from the fitted curve at half-maximal effect.
SMILES,A549 viability,TGFb SMAD3 inh,HepG2 tox,ATXN2 expr inh,S2 tox,Nrf2 inh
COc1ccc(/C=C/c2ccc3ccccc3n2)cc1OC,.,-1.5%,-19.2%,.,.,.
CC1=Nc2cc(C(=O)NCCc3ccccc3)ccc2Sc2c(C)ccc(C)c21,?,6.31µM*,-19.1%,-18.2%,?,-22.0%
CCOC(=O)Cc1csc(SCC(=O)N2CCN(c3ccccc3)CC2)n1,0.3%,1.1%,2.5%,1.4%,i,3.0%
COc1ccccc1Cn1c(C2CC(=O)N(c3ccccc3OC)C2)nc2ccccc21 (stereo not given),-5.0%,12.6µM*,-23.4%,-29.3%,?,10.3µM*
COc1cccc(N(C(=O)CCl)C(C(=O)NCCc2ccccc2)c2cccs2)c1 (stereo not given),-15.1%,12.6µM*,-106.4%,?,31.6µM*,-26.9%
COc1ccc(S(=O)(=O)NCC(c2ccco2)S(=O)(=O)c2ccc(C)cc2)cc1C (stereo not given),-4.4%,10µM*,-5.0%,.,.,.
COc1ccc(-c2cc(C)no2)cc1S(=O)(=O)Nc1ccccc1,-14.4%,-10.0%,-3.6%,1.9%,i,16.6%
N#Cc1cc[n+](CC(=O)c2ccc(NC(=O)c3ccccc3)cc2)cc1,1.6%,11.2%,-4.9%,.,i,18.4%
O=C(/C=C/c1ccccc1)NC(NC(=S)Nc1cccc(Cl)c1)C(Cl)(Cl)Cl (stereo not given),?,15.8µM*,10µM*,?,?,7.31µM*
O=C(Nc1cccc(S(=O)(=O)N2CCOCC2)c1)c1ccc2c(=O)n3c(nc2c1)CCCCC3,?,-21.7%,-18.5%,?,i,20.6µM*
Cc1ccccc1CNCCCSc1nnnn1-c1ccccc1,5.2%,5.4%,-12.3%,2.5%,i,18.8%
COc1ccc(/C=C2\COc3ccccc3C2=O)c(OC)c1,-10.3%,?,3.4%,21.9%,i,?
O=C(Nc1nc(-c2ccccn2)cs1)Nc1ccc(F)cc1F,-19.1%,?,-4.1%,14.1µM*,?,?
Cc1cc(SCC(=O)NN)c2cc(Br)ccc2n1,1.6%,?,-75.5%,?,i,?
COC(=O)C1=C(C)N(Cc2ccccc2)C(=NCc2ccccc2)N[C@H]1c1ccccc1,2.8%,?,14.1µM*,?,?,9.8%
O=C(Nc1ccccc1)Nc1ccc2ncoc2c1,7.0%,1.2%,0.251µM*,43.7%,.,?
CCN(C(=O)CSc1cc(-c2ccccc2)c2ccc(OC)cc2n1)C1CCS(=O)(=O)C1 (stereo not given),?,?,1.1%,-13.6%,i,23.1µM*
C(=C\c1nc2ccccc2[nH]1)/c1ccccc1,.,-25.2%,10µM*,?,i,?
COc1ccc(C=C(C(=O)c2ccccc2)C(=O)c2ccccc2)cc1,.,?,11.2µM*,75.1%,i,.
CCOC(=O)c1oc2ccc(S(=O)(=O)Nc3ccc4c(c3)n(C)c(=O)n4C)cc2c1C,-4.9%,-8.7%,-17.8%,29.9%,i,20.6µM*
O=C(Nc1ccccn1)c1ccc(Cl)c(S(=O)(=O)N2CCc3ccccc32)c1,-22.6%,?,-7.8%,-32.0%,i,20.6µM*
Nc1c(C(O)(C(F)(F)F)C(F)(F)F)cc(C(O)(C(F)(F)F)C(F)(F)F)c2ccccc12,?,11.2µM*,17.8µM*,?,?,14.6µM*
COc1ccc(C2C3=C(Nc4ncnn42)c2ccccc2CCC3)cc1 (stereo not given),-3.0%,-30.8%,-1.9%,-0.8%,i,-27.2%
COc1ccc(OC)c(CNn2c(-c3cccc(C)c3)nc3ccccc3c2=O)c1,-14.0%,-5.9%,-15.5%,-10.0%,i,18.4µM*
Cc1ccc(-c2nnc3c(C(F)(F)F)nc4ccccc4n23)cc1,?,?,-41.9%,-5.8%,?,23.1µM*
SMILES,A549 viability,TGFb SMAD3 inh,HepG2 tox,ATXN2 expr inh,S2 tox,Nrf2 inh
COc1ccc2c(c1)CCc1cc(C(=O)N3CCN(c4ccc(N5CCOCC5)nn4)CC3)sc1-2,-4.4%,?,-17.8%,?,?,18.4µM*
O=C1[C@H](Cc2ccccc2)NC/C=C\C[C@@H](c2ccc(Cl)cc2)N1Cc1ccccc1,.,?,8.91µM*,.,.,.
COc1ccccc1C(=O)Nc1cc2c(cc1N1CCCCC1)n(C)c(=O)n2C,1.9%,-19.2%,-10.7%,-9.8%,i,-7.6%
CCOC(=O)N1CCc2c(sc(NCc3sccc3C)c2C(=O)Nc2ccc(OC)cc2OC)C1,-1.6%,-29.6%,-2.0%,14.1µM*,i,.
OCCN(Cc1cccnc1)Cc1ccccn1,20.6µM*,6.2%,-1.4%,-25.0%,?,14.4%
O=C(CSc1nnc(-c2ccco2)n1Cc1ccco1)Nc1ccccc1,-6.7%,-15.6%,-6.4%,-6.4%,i,-18.9%
CC(=O)c1ccc(NC(=O)Nc2ccc3snnc3c2)cc1,3.3%,-19.5%,-44.2%,?,i,?
Cc1cccc2sc(NC(=O)C3CCN(S(=O)(=O)c4cc([N+](=O)[O-])ccc4Cl)CC3)nc12,?,-20.3%,-16.3%,-35.9%,i,11.6µM*
O=C(OCC(=O)N1CCCCCC1)c1ccc(F)cc1F,-0.4%,-14.7%,-4.3%,27.6%,i,0.0%
CC(C)c1ccc(NC(=O)C(c2ccccc2)N2CCC3(CC2)OCCO3)cc1 (stereo not given),-23.2%,-6.7%,-1.5%,6.4%,i,14.6µM*
CN1N/C(=C\c2ccccc2)N=C2C(=O)N(C)C(=O)N=C21,5.8µM*,-109.4%,1.12µM*,.,.,?
COc1ccc(Nc2nc3ccccc3nc2NS(=O)(=O)c2ccc(Cl)cc2)cc1OC,-1.8%,?,-24.0%,-3.5%,i,?
CCCCOC(=O)c1ccc(NC(=O)/C=C/c2cccs2)cc1,-0.2%,?,-2.1%,6.5%,i,13.0%
O=C(NCc1cccnc1)[C@@H]1CC=C[C@@H]2CCN(Cc3ccc(Cl)c(Cl)c3)C(=O)[C@@H]21,1.6%,11.2µM*,-4.9%,-13.3%,i,1.4%
Cc1ccc(S(=O)(=O)c2nc(Cc3ccccc3)oc2N2CCOCC2)cc1,-6.3%,-1.2%,8.1%,3.3%,i,0.2%
Cc1ccc(C(=O)NCc2ccc3c(c2)OCO3)c(Cl)c1,.,0.1%,-19.8%,.,i,.
O=C(c1ccco1)N1CCCN(C(=O)c2ccco2)CC1,-4.7%,25.2%,5.9%,5.8%,i,.
O=C(Nc1ccc([N+](=O)[O-])cc1)c1ccc(Cn2cc([N+](=O)[O-])cn2)cc1,-14.3%,-21.4%,-23.2%,.,?,18.4µM*
